Reference: PubChem BioAssay (NCATS)
Results filed as inconclusive are left out. Active and inactive are the calls of the source. Calls come from the whole dose curve; as a rule, active = well fitted inhibition curve with a large enough effect; inconclusive = small, poorly fitted or top-dose-only effect; inactive = no such curve, though single readings can be large or run the other way.

assay: qHTS to identify inhibitors of the type 1 interferon - major histocompatibility complex class I in skeletal muscle: primary screen against the NCATS Mechanism Interrogation Plate v5.0 (MIPE) Libary (AID 1347411); details: iHSKM cells + IFN-b, HiBiT-tagged MHC-I luminescence, 24 h; series mostly up to 45.8 µM; activity change, negative = inhibition: at the top concentration; note: nearly all actives have a fitted effect of over 65% in size
Source text: Assay Submitter (PI): Travis B. Kinder Ph.D. & James Inglese Ph.D.
Assay Development and Screening Technology Laboratory (ADST)
National Center for Advancing Translational Sciences (NCATS), Rockville, MD
National Institute of Health (NIH), Bethesda, Maryland
Idiopathic inflammatory myopathies, collectively referred to as myositis, are a group of rare autoimmune diseases characterized by skeletal muscle inflammation, weakness, and usually accompanied by systemic pathologies of the skin, lungs, or vasculature. Current immunosuppressive therapies and glucocorticoids are often not curative and are accompanied by harsh side effects, especially in children with juvenile myositis. We initiated a drug repurposing and development program to identify more targeted, less toxic therapeutics to treat myositis. Although its cause is not known, muscle from a subset of patients have an abundance of the inflammatory type 1 interferon (IFN) and a down-stream product major histocompatibility complex class I (MHC class I), which are both thought to contribute to damage and weakness. We conducted quantitative high throughput screening on 6,576 compounds (4,679 unique) through a series of cell-based assays to identify those that inhibit the IFN-stimulated expression of MHC class I in muscle precursor cells (myoblasts). The compound identification and evaluation strategy utilized a primary screen with reporter-tagged MHC class I in genome-engineered myoblasts, ATP content counter screen for viability, HLA-ABC immunofluorescence secondary screen, and HLA-B RT-qPCR tertiary screen.
The primary screen utilized CRISPR/Cas9 genome-engineering of immortalized human myoblasts, C25cl48, where a pro-luminescent reporter HiBit was fused to the C-terminus of endogenous MHC class I allele HLA-B*08:01 (HLA-B HiBit myoblasts). HiBit is an 11 amino acid fragment of NanoLuc luminescent reporter (Promega Corporation), and when complexed to the larger LgBit fragment, the reconstituted enzyme produces light in the presence of furimazine substrate (Schwinn et al., 2018). Briefly, HLA-B HiBit myoblasts were plated into 1536-well plates, treated with 4.0 ng/ml human IFN-beta and 2,480 compounds from the NCATS Mechanism Interrogation Plate v5.0 (MIPE5.0) in an 11-point, 1:3 titration with a high final concentration of 46 uM. After 24 hrs of treatment, cells were assayed by Nano-Glo HiBiT Lytic Detection System (Promega) and luminescence measured by a ViewLux 1430 Ultra HTS (Perkin Elmer).
Schwinn MK, Machleidt T, Zimmerman K, Eggers CT, Dixon AS, Hurst R, Hall MP, Encell LP, Binkowski BF, Wood K V. 2018. CRISPR-Mediated Tagging of Endogenous Proteins with a Luminescent Peptide. ACS Chem Biol 13:467-474. doi:10.1021/acschembio.7b00549
PROTOCOL TABLE (as described by Inglese et al., 2007)
SEQUENCE No. (e.g., 1, 2, 3, etc.); […] (e.g., Cells, Incubation, Reagent, etc.); VALUE; DESCRIPTION
1a; Cells; 5 uL; Use a Multidrop Combi (Thermo Scientific) to seed 300 cells/well into 24 Greiner 1536 well white/solid bottom, high base, TC plates in 5 ul/well of iHSKM growth medium (GM) without dexamethasone into columns 1+2. Add metal lids with gas-exchange holes
1b; Cells; 5 uL; Use a Multidrop Combi (Thermo Scientific) to seed 300 cells/well into 24 Greiner 1536 well white/solid bottom, high base, TC plates in 5 ul/well of iHSKM GM without dexamethasone + 4 ng/ml IFN-b into columns 3 - 48. Add metal lids with gas-exchange holes
2; Incubate; 1 hr; Incubate at 37 C, 5% CO2, 95% RH
3; Compounds; 23 nl; Use Pin Tool (Wako) to transfer DMSO control, ruxolitinib IFN-b inhibitor control [High Concentration = 80 uM final, 16-pt, 1:2 in duplicate], and library compounds in DMSO
4; Incubate; 24 hrs; Incubate at 37 C, 5% CO2, 95% RH
5; Dispense; 2.5 ul; Use BioRAPTR FRD (Beckman Coulter) to add HiBit lytic reagent
6; Incubate; 10 min; Incubate in the dark at ambient temperature for lysis
7; Detector; 5 sec; Measure luminescence with ViewLux 1430 Ultra HTS (Perkin Elmer). […]
Potency is the fitted concentration of half-maximal effect.

SMILES | activity change, negative = inhibition | Potency
CC(N)C12CC3CC(CC(C3)C1)C2 (stereo not given) | 10.5% (inactive) | 
CCOC(=O)c1ccc(C#Cc2ccc3c(c2)C(C)(C)CCS3)nc1 | -9.49% (inactive) | 
C[C@@H]1CN(c2c(F)c(N)c3c(=O)c(C(=O)O)cn(C4CC4)c3c2F)C[C@H](C)N1 | -16.2% (inactive) | 
CN(C)CCc1c[nH]c2ccc(CS(=O)(=O)N3CCCC3)cc12 | -4.2% (inactive) | 
O=NN(CCCl)C(=O)NC1CCCCC1 | 9.36% (inactive) | 
C[C@]12C=CC(=O)C=C1CC[C@@H]1[C@@H]2C(=O)C[C@@]2(C)[C@H]1CC[C@]2(O)C(=O)CO | -18.7% (inactive) | 
CC(C)(C)NC(=O)[C@H]1CC[C@H]2[C@@H]3CC[C@H]4NC(=O)C=C[C@]4(C)[C@H]3CC[C@]12C | -1.82% (inactive) | 
COc1ccc(-c2ccc3cc(C(=O)O)ccc3c2)cc1C12CC3CC(CC(C3)C1)C2 | -10.2% (inactive) | 
Cn1nnc2c(C(N)=O)ncn2c1=O | -5.31% (inactive) | 
CCc1cc(C(N)=S)ccn1 | 8.82% (inactive) | 
S=P(N1CC1)(N1CC1)N1CC1 | -1.9% (inactive) | 
CCCc1nc(C)c2c(=O)[nH]c(-c3cc(S(=O)(=O)N4CCN(CC)CC4)ccc3OCC)nn12 | 26.2% (inactive) | 
CC(C)C1CCC(C(=O)N[C@H](Cc2ccccc2)C(=O)O)CC1 (stereo not given in full) | -7.37% (inactive) | 
O=C(O)c1ccc(-n2nc(-c3ccccc3O)nc2-c2ccccc2O)cc1 | -27.2% (inactive) | 
NCCCC(O)(P(=O)(O)O)P(=O)(O)O | 15.7% (inactive) | 
Nc1nc(N)nc(-c2cc(Cl)ccc2Cl)n1 | -24% (inactive) | 
Nc1[nH]c(=O)ncc1F | 7.68% (inactive) | 
OCc1ccc(-c2nn(Cc3ccccc3)c3ccccc23)o1 | -16.9% (inactive) | 
O=c1oc2c(O)c(O)cc3c(=O)oc4c(O)c(O)cc1c4c23 | -6.82% [at 15.5 µM] (inactive) | 
CCOc1cc(N)c(Cl)cc1C(=O)NCC1CN(Cc2ccc(F)cc2)CCO1 (stereo not given) | -22.1% (inactive) | 

SMILES | activity change, negative = inhibition | Potency
O=S(=O)(O)CCS | -2.87% (inactive) | 
CCC(=O)O[C@]1(C(=O)CCl)[C@@H](C)C[C@H]2[C@@H]3CCC4=CC(=O)C=C[C@]4(C)[C@@]3(F)[C@@H](O)C[C@@]21C | -41.2% (inactive) | 
CCCCS(=N)(=O)CCC(N)C(=O)O (stereo not given) | 6.25% [at 74.1 µM] (inactive) | 
O=c1cc(O)c(Cl)c[nH]1 | 14.1% (inactive) | 
C[C@@H](CN1CC(=O)NC(=O)C1)N1CC(=O)NC(=O)C1 | 23.8% (inactive) | 
NC(=O)c1cccnc1 | -4.09% (inactive) | 
CC(C(=O)O)c1ccc2c(c1)CC(=O)c1ccccc1S2 (stereo not given) | -18.1% (inactive) | 
COc1ncnc(NS(=O)(=O)c2ccc(N)cc2)c1OC | -13.9% (inactive) | 
CC(=O)Oc1ccccc1C(=O)Nc1ncc([N+](=O)[O-])s1 |  | 23.4 µM (active)
COC(c1ccccc1)(c1ccccc1)[C@H](Oc1nc(C)cc(C)n1)C(=O)O | -26.8% (inactive) | 
CCOC(=O)c1ccc(OC(=O)CCCCCN=C(N)N)cc1 | -22.3% (inactive) | 
CCCc1cc(C(N)=S)ccn1 | 4.29% (inactive) | 
CC(=O)[C@H]1CC[C@H]2[C@@H]3CC=C4C[C@@H](O)CC[C@]4(C)[C@H]3CC[C@]12C | 7.73% (inactive) | 
CC[C@H](NC(C)C)[C@H](O)c1ccc(O)c2[nH]c(=O)ccc12 | -14.4% (inactive) | 
Nc1nc(=S)c2[nH]cnc2[nH]1 | 10% (inactive) | 
Cc1oc(=O)oc1CN1CCN(c2cc3c(cc2F)c(=O)c(C(=O)O)c2n3C(C)S2)CC1 (stereo not given) | -25.5% (inactive) | 
CCCCCCNC(=O)n1cc(F)c(=O)[nH]c1=O | 7.54% (inactive) | 
CNC(=O)c1cc(Oc2ccc(NC(=O)Nc3ccc(Cl)c(C(F)(F)F)c3)cc2)ccn1 |  | 16.5 µM (active)
CCN[C@H]1C[C@H](C)S(=O)(=O)c2sc(S(N)(=O)=O)cc21 | 13.1% (inactive) | 
CCC(=O)O[C@]1(C(=O)SCF)[C@H](C)C[C@H]2[C@@H]3C[C@H](F)C4=CC(=O)C=C[C@]4(C)[C@@]3(F)[C@@H](O)C[C@@]21C | -24.3% (inactive) | 
